Results published in PubChem BioAssay (NCI).
“And” between values parts separate entries of the source, which are not always exact repeats. Identical values can stand only once. The panel holds about 79,000 compounds, 15% with a hit somewhere; the sample as a whole holds those more often. Some structures have more than one record in an assay (separate samples or runs), and their calls can disagree. The source made the active and inactive calls. Cut-off read from the data, not from the text of the source: active = growth inhibition above about 70%; inactive = the rest.

Experiment: NCI Yeast Anticancer Drug Screen. Data for the cln2 rad14 strain (AID 165);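 note: 0% = growth equal to vehicle treated cultures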
Conditions: S. cerevisiae cln2 rad14 strain, at 5.0 µM (retest, dose inferred, filed as 0.5), stronger effect = higher value
Procedure, shortened: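 The screen exposed genetically defined yeast (cln2 rad14) to test compounds and scored growth inhibition relative to vehicle-treated controls.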

Row | SMILES | growth inhibition
1 | O=c1[nH]cnc2[nH]cc(CN3CCCCC3)c12 | -32% (inactive)
2 | NCCBr | 3% (inactive)
3 | CSc1ncc(COP(=S)(OCc2cnc(SC)nc2N)OCc2cnc(SC)nc2N)c(N)n1 | 8% (inactive)
4 | O=[N+]([O-])c1ccc(O)c(Cl)c1 | -12% (inactive)
5 | CCN(CC)CC(=O)c1ccc2c(ccc3ccccc32)c1 | -1% (inactive)
6 | Cc1ccc([C@H]2N[C@@H]2c2ccccn2)cc1 | -15% (inactive)
7 | CCC1(C2=CCCCC2)C(=O)NC(=S)NC1=O | -14% (inactive)
8 | Cn1cnc(C(=N)[Se])c1N | 2% (inactive)
9 | CCOC(=O)NC(=S)[S][Sb]([S]C(=S)NC(=O)OCC)[S]c1nc2ccc(N=Nc3ccc(NS(=O)(=O)c4ccc(NC(=O)C(N5CC5)(N5CC5)N5CC5)cc4)cc3)cc2s1 | 16% (inactive)
10 | COc1ccccc1/C=C(/C)[N+](=O)[O-] | 13% (inactive) and 12% (inactive)
11 | O=c1oc2ccccc2c(O)c1C(c1ccc(OCc2ccccc2)cc1)c1c(O)c2ccccc2oc1=O | -3% (inactive)
12 | COc1cc(N(CCCl)CCCl)ccc1C=Nc1cccc(Cl)c1 | 0% (inactive)
13 | O=[N+]([O-])c1cc2c([N+](=O)[O-])cccc2o1 | 0% (inactive)
14 | ClCCN(CCCl)c1ccc(C2N(Cc3ccc(N(CCCl)CCCl)cc3Cl)CCCN2Cc2ccc(N(CCCl)CCCl)cc2Cl)cc1 | -7% (inactive)
15 | CCN(Cc1ccccc1)CC(O)c1ccc(Cl)c(Cl)c1 (stereo not drawn) | 2% (inactive)
16 | FC1(F)C(Cl)=[C]([Hg][C]2=C(Cl)C(F)(F)C(F)(F)C(F)(F)C2(F)F)C(F)(F)C(F)(F)C1(F)F | 57% (inactive)
17 | CCn1c(O)c(C(=O)NC(C)c2ccc([N+](=O)[O-])cc2)c(=O)n(CC)c1=S (stereo not drawn) | 17% (inactive)
18 | CC(=O)[O][Hg][c]1ccccc1N | 46% (inactive)
19 | CCC[CH2][Sn]1([CH2]CCC)[O]Cc2nc(C)ccc2[O]1 | 15% (inactive)
20 | CCCCCCCCCCCCC(=O)[O][Hg][c]1ccccc1 | 99% (active)

Row | SMILES | growth inhibition
21 | CN(C)CC1CC2C3CC=C4CC(O)CCC4(C)C3CCC2(C)C1=O (stereo not drawn) | 4% (inactive)
22 | CC(=O)O.CC(=O)[O-].CC(=O)[O-].[Co+3].[NH-]CC[NH-].[NH-]CC[NH-] | -4% (inactive)
23 | Nc1nc(CCl)cs1 | -7% (inactive)
24 | CC1=CCC2(C)C3CCC4(C)C(O)CCC4C3CCC2(C)C1 (stereo not drawn) | -6% (inactive)
25 | CC1CCC2(NC1)OC1CC3C4CC=C5CC(O)CCC5(C)C4CCC3(C)C1C2C (stereo not drawn) | 72% (active) and -17% (inactive)
26 | CCN1CCC(O)(c2ccc(Cl)c(Cl)c2)C(C(=O)c2ccc(Cl)c(Cl)c2)C1 (stereo not drawn) | 60% (inactive)
27 | O=C(c1ccccc1)c1c(CC(O)c2ccccn2)n(C(=O)c2ccccc2)c2ccccc12 (stereo not drawn) | 12% (inactive)
28 | CC(O[Si](c1ccccc1)(c1ccccc1)C(C)(C)C)[C@H](NC(=O)OC(C)(C)C)C(=O)O (stereo partly drawn) | -15% (inactive)
29 | CC(C)=CC1CC(C)C2(CCC3(C)CC4C(C(=O)CC4(C)O)/C(C=O)=C\CC32)O1 (stereo not drawn) | 99% (active)
30 | CC(=O)O[C@H]1C[C@@H]2OC3C=C(C)CCC3(C)[C@@]1(C)[C@@]21CO1 (stereo partly drawn) | 99% (active)
31 | O=C1NC(=O)C([N+](=O)[O-])C(=O)N1 | 29% (inactive)
32 | N#C[S-].[Nd+3].c1ccc(-c2ccccn2)nc1.c1ccc(-c2ccccn2)nc1.c1ccc(-c2ccccn2)nc1 | 33% (inactive)
33 | CC(=O)Nc1ccccc1[As](O[As](c1ccccc1)c1ccccc1NC(C)=O)c1ccccc1 (stereo not drawn) | 37% (inactive)
34 | Oc1cccc[c]1[Hg][Cl] | 100% (active)
35 | Nc1nc(N)c(-c2ccc(Cl)c(Cl)c2)c(CCc2ccc(CNC(=O)Nc3ccc(S(=O)(=O)F)cc3)cc2)n1 | 1% (inactive)
36 | C1CC[N-]CC1.CC(=N\O)/C(C)=N/O.CC(=N\O)/C(C)=N/O.OC1[CH-]CCCC1.[Co+2] | 17% (inactive)
37 | CC(=O)OC1C2(CC3N4C(=O)C5(CO)SSC4(CC31O)C(=O)N5C)OC(C)C(C)(C)C2=O (stereo not drawn) | 64% (inactive)
38 | C[C@H]1C/C=C/[C@H]2[C@@H]3O[C@]3(C)[C@@H](C)[C@H]3[C@H](Cc4ccccc4)NC(=O)[C@]32OC(=O)O/C=C/[C@@](C)(O)C1=O | 25% (inactive)
39 | C1CC[N-]CC1.[Cl][Au]([Cl])[Cl] | 31% (inactive)

Same assay, conditions: S. cerevisiae cln2 rad14 strain, at 50.0 µM (retest, dose inferred, filed as 5.0), stronger effect = higher value

Row | SMILES | growth inhibition
40 | O=c1[nH]cnc2[nH]cc(CN3CCCCC3)c12 | 0% (inactive)
41 | NCCBr | -3% (inactive)
42 | CSc1ncc(COP(=S)(OCc2cnc(SC)nc2N)OCc2cnc(SC)nc2N)c(N)n1 | -3% (inactive)
43 | O=[N+]([O-])c1ccc(O)c(Cl)c1 | 57% (inactive)
44 | CCN(CC)CC(=O)c1ccc2c(ccc3ccccc32)c1 | 97% (active)
45 | Cc1ccc([C@H]2N[C@@H]2c2ccccn2)cc1 | -5% (inactive)
46 | CCC1(C2=CCCCC2)C(=O)NC(=S)NC1=O | 62% (inactive)
47 | Cn1cnc(C(=N)[Se])c1N | 15% (inactive)
48 | CCOC(=O)NC(=S)[S][Sb]([S]C(=S)NC(=O)OCC)[S]c1nc2ccc(N=Nc3ccc(NS(=O)(=O)c4ccc(NC(=O)C(N5CC5)(N5CC5)N5CC5)cc4)cc3)cc2s1 | 98% (active)
49 | COc1ccccc1/C=C(/C)[N+](=O)[O-] | 99% (active)
50 | O=c1oc2ccccc2c(O)c1C(c1ccc(OCc2ccccc2)cc1)c1c(O)c2ccccc2oc1=O | 94% (active)
51 | COc1cc(N(CCCl)CCCl)ccc1C=Nc1cccc(Cl)c1 | 20% (inactive)
52 | O=[N+]([O-])c1cc2c([N+](=O)[O-])cccc2o1 | 99% (active)
53 | ClCCN(CCCl)c1ccc(C2N(Cc3ccc(N(CCCl)CCCl)cc3Cl)CCCN2Cc2ccc(N(CCCl)CCCl)cc2Cl)cc1 | 99% (active)
54 | CCN(Cc1ccccc1)CC(O)c1ccc(Cl)c(Cl)c1 (stereo not drawn) | 99% (active)
55 | FC1(F)C(Cl)=[C]([Hg][C]2=C(Cl)C(F)(F)C(F)(F)C(F)(F)C2(F)F)C(F)(F)C(F)(F)C1(F)F | 99% (active)
56 | CCn1c(O)c(C(=O)NC(C)c2ccc([N+](=O)[O-])cc2)c(=O)n(CC)c1=S (stereo not drawn) | 46% (inactive)
57 | CC(=O)[O][Hg][c]1ccccc1N | 99% (active)
58 | CCC[CH2][Sn]1([CH2]CCC)[O]Cc2nc(C)ccc2[O]1 | 93% (active)
59 | CCCCCCCCCCCCC(=O)[O][Hg][c]1ccccc1 | 99% (active)

Row | SMILES | growth inhibition
60 | CN(C)CC1CC2C3CC=C4CC(O)CCC4(C)C3CCC2(C)C1=O (stereo not drawn) | 64% (inactive)
61 | CC(=O)O.CC(=O)[O-].CC(=O)[O-].[Co+3].[NH-]CC[NH-].[NH-]CC[NH-] | 96% (active)
62 | Nc1nc(CCl)cs1 | -8% (inactive)
63 | CC1=CCC2(C)C3CCC4(C)C(O)CCC4C3CCC2(C)C1 (stereo not drawn) | 83% (active)
64 | CC1CCC2(NC1)OC1CC3C4CC=C5CC(O)CCC5(C)C4CCC3(C)C1C2C (stereo not drawn) | 99% (active) and 98% (active)
65 | CCN1CCC(O)(c2ccc(Cl)c(Cl)c2)C(C(=O)c2ccc(Cl)c(Cl)c2)C1 (stereo not drawn) | 99% (active)
66 | O=C(c1ccccc1)c1c(CC(O)c2ccccn2)n(C(=O)c2ccccc2)c2ccccc12 (stereo not drawn) | 88% (active)
67 | CC(O[Si](c1ccccc1)(c1ccccc1)C(C)(C)C)[C@H](NC(=O)OC(C)(C)C)C(=O)O (stereo partly drawn) | 98% (active)
68 | CC(C)=CC1CC(C)C2(CCC3(C)CC4C(C(=O)CC4(C)O)/C(C=O)=C\CC32)O1 (stereo not drawn) | 99% (active)
69 | CC(=O)O[C@H]1C[C@@H]2OC3C=C(C)CCC3(C)[C@@]1(C)[C@@]21CO1 (stereo partly drawn) | 99% (active)
70 | O=C1NC(=O)C([N+](=O)[O-])C(=O)N1 | 39% (inactive)
71 | N#C[S-].[Nd+3].c1ccc(-c2ccccn2)nc1.c1ccc(-c2ccccn2)nc1.c1ccc(-c2ccccn2)nc1 | 96% (active)
72 | CC(=O)Nc1ccccc1[As](O[As](c1ccccc1)c1ccccc1NC(C)=O)c1ccccc1 (stereo not drawn) | 99% (active)
73 | Oc1cccc[c]1[Hg][Cl] | 99% (active)
74 | Nc1nc(N)c(-c2ccc(Cl)c(Cl)c2)c(CCc2ccc(CNC(=O)Nc3ccc(S(=O)(=O)F)cc3)cc2)n1 | 40% (inactive)
75 | C1CC[N-]CC1.CC(=N\O)/C(C)=N/O.CC(=N\O)/C(C)=N/O.OC1[CH-]CCCC1.[Co+2] | 28% (inactive)
76 | CC(=O)OC1C2(CC3N4C(=O)C5(CO)SSC4(CC31O)C(=O)N5C)OC(C)C(C)(C)C2=O (stereo not drawn) | 99% (active)
77 | C[C@H]1C/C=C/[C@H]2[C@@H]3O[C@]3(C)[C@@H](C)[C@H]3[C@H](Cc4ccccc4)NC(=O)[C@]32OC(=O)O/C=C/[C@@](C)(O)C1=O | 36% (inactive)
78 | C1CC[N-]CC1.[Cl][Au]([Cl])[Cl] | 74% (active)
